The record followed here is PubChem BioAssay (Tox21).

Records with an inconclusive call do not appear. Activity calls are given as the source filed them. Unless noted, the call rests on the fitted dose curve.

Test [1] can be described thus: Nuclear factor erythroid 2-related factor 2/antioxidant responsive element (Nrf2/ARE) small molecule agonists: qHTS cell viability counter screen in human keratinocytes (AID 1919968; active means well fitted curve in the direction sought with a large enough effect in the repeat runs; an effect the other way counts as inactive or inconclusive; further: nearly all actives have a fitted effect of over 55% in size; further: potency means the concentration at half of the fitted maximal effect). A digest of the protocol:
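Cytotoxicity was multiplexed with the Nrf2/ARE luciferase assay in the same wells. Stably transfected HaCaT keratinocytes were treated with test compounds for 23 h at 37 C. Cell viability was then measured by CellTiter-Fluor fluorescence.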
On the technique in general: qHTS replaces the single test concentration by a dilution series.

The target in test [2] is Gonadotropin-releasing hormone receptor (Homo sapiens) (UniProt P30968). In words: Human gonadotropin-releasing hormone receptor (GnRHR) small molecule agonists, calcium flux assay in GnRHR-HEK293 cells (AID 1920063). Further: nearly all actives have a fitted effect of over 35% in size. Further: potency means the concentration at half of the fitted maximal effect. Summed up: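 Agonist activity was measured as intracellular calcium flux in HEK293 cells engineered to stably express human GnRHR. After dye loading for 1 hour at 37 C, compounds in DMSO were added and fluorescence was followed for 3 minutes.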
Chain of Gonadotropin-releasing hormone receptor (Homo sapiens) (P30968 whole entry, looked up): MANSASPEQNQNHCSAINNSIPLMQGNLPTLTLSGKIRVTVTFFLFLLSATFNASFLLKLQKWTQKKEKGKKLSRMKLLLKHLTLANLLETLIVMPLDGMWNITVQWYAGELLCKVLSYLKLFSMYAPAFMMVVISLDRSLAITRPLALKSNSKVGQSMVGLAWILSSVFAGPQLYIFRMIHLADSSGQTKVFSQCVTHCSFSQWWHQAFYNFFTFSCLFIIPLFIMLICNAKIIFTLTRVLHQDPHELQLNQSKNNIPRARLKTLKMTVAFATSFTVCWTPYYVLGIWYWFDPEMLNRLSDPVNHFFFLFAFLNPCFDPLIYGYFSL

Test [3] addresses KiSS-1 receptor (Homo sapiens) (UniProt Q969F8). The experiment in a line: Human kisspeptin (KISS1R) small molecule agonists, calcium flux assay in KISS1R-HEK293 cells (AID 1920064; active means well fitted curve in the direction sought with a large enough effect in the repeat runs; an effect the other way counts as inactive or inconclusive; further: potency means the concentration at half of the fitted maximal effect). A digest of the protocol: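 Agonist activity is monitored as intracellular calcium rise in engineered HEK293 cells carrying human KISS1R. Cells are dye-loaded for 1 h at 37 C before compound addition, and fluorescence is recorded for 3 min.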
For orientation: A change in cytosolic calcium serves as a functional read-out for many receptors and channels.

Test [4] can be described thus: G protein-coupled receptor (GPCR) small molecule agonists, calcium flux assay: HEK293 wild type cell line counter screen (AID 1920065). Further: potency means the concentration at half of the fitted maximal effect. Summed up:
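Seed cells, incubate 18 h (37 C, 5% CO2); add calcium dye, 1 h at 37 C; pin-transfer compounds, ATP control or DMSO; read fluorescence 480/540 nm each second for 3 min.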

Test [5] in a line: p53 small molecule agonists, cell-based qHTS assay with human liver microsomes (AID 1963577).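 Further: p53 response element beta-lactamase reporter cells with liver microsomes plus NADPH.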 A digest of the protocol:
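16 h, 37 C exposure of p53RE-bla cells to compounds with human liver microsomes and NADPH (0.5 mg/mL final each); detection via LiveBLAzer mixture, 2 h dark at room temperature.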

Test [6] in a line: p53 small molecule agonists, cell-based qHTS assay with rat liver microsomes (AID 1963578). Summed up:
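With rat liver microsomes and NADPH present (0.5 mg/mL final each), p53RE-bla cells are treated with compound for 16 h at 37 C. LiveBLAzer detection mixture is then applied for 2 h at room temperature in the dark.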

The nature of test [7]: p53 small molecule agonists, cell-based qHTS assay with rat liver microsomes: qHTS cell viability counter screen (AID 1963580). Further: nearly all actives have a fitted effect of over 45% in size. A digest of the protocol:
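After the beta-lactamase ratio was read, CellTiter-Glo was added to the same wells and luminescence measured at 30 min; cells had been treated 16 h at 37 C with compounds, rat liver microsomes and NADPH (0.5 mg/mL final each).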

Test [8] is described as follows: p53 small molecule agonists, cell-based qHTS assay: qHTS cell viability counter screen (AID 1963581). Further: nearly all actives have a fitted effect of over 45% in size. Summed up:
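Viability was counter-screened in parallel with the p53 agonist reporter by measuring intracellular ATP luminescence in the same HCT-116 p53RE-bla wells after 16 h compound treatment at 37 C.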

A short description of test [9]: p53 small molecule agonists, cell-based qHTS assay (AID 1963582; active means well fitted activation curve with a large enough effect in the signal ratio in the repeat runs, not every such curve was filed as active; the % refers to the signal ratio). Summed up:
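Cells carrying a p53-responsive bla reporter are treated with test compounds for 16 h at 37 C; beta-lactamase activity is then detected with LiveBLAzer B/G FRET substrate after 2 h at room temperature.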

Test [10] addresses 5-hydroxytryptamine receptor 2A (Homo sapiens) (UniProt P28223). In words: 5-hydroxytryptamine receptor 2A (HTR2A) small molecule antagonists, cell-based qHTS assay (AID 1963586). Further: nearly all actives have a fitted effect of over 45% in size. A digest of the protocol: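 CHO cells stably expressing human HTR2A were plated for 18 h at 37 C, then loaded with calcium dye for 1 h. Compounds were preincubated 5 min at room temperature before DOI (4 nM solution) was added. Kinetic fluorescence was read for 3 min.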

For test [11] the target is unchanged. In words: 5-hydroxytryptamine receptor 2A (HTR2A) small molecule agonists, cell-based qHTS assay (AID 1963587). Further: nearly all actives have a fitted effect of over 30% in size. Further: potency means the concentration at half of the fitted maximal effect. Summed up:
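CHO cells stably expressing human HTR2A, plated 18 h, loaded with calcium dye 1 h at 37 C. Agonist mode: compounds added and intracellular calcium fluorescence recorded kinetically for 2 min at 1 sec intervals.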

For test [12], the target named is Muscarinic acetylcholine receptor M1 (Homo sapiens) (UniProt P11229). In words: Cholinergic receptor muscarinic 1 (CHRM1) small molecule agonists, cell-based qHTS assay (AID 1963589). Further: nearly all actives have a fitted effect of over 35% in size. Further: potency means the concentration at half of the fitted maximal effect. Summed up: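 Cells were plated and incubated 18 h at 37 C/5% CO2, loaded with calcium dye for 1 h at 37 C, then treated with compounds in DMSO. Fluorescence was recorded kinetically at 1 sec intervals.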
Chain of Muscarinic acetylcholine receptor M1 (Homo sapiens) (P11229 whole entry, looked up): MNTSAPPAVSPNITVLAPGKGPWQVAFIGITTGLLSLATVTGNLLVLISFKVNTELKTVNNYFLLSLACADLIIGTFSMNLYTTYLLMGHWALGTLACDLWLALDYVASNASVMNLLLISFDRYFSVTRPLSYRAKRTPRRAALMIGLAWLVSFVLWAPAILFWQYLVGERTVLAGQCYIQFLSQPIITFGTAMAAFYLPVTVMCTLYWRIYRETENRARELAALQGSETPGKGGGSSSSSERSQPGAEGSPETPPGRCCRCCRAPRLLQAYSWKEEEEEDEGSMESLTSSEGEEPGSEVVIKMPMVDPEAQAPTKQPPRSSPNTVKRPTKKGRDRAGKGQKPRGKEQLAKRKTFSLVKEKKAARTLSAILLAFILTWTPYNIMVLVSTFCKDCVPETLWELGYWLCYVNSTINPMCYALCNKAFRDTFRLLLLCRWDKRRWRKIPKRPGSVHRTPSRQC

Test [13] is described as follows: cAMP Responsive Elements (CRE) small molecule agonists, cell-based qHTS assay (AID 1963590). A digest of the protocol: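 Cells carrying a CRE-driven beta-lactamase reporter (HEK 293T) are seeded, incubated overnight (18 h), and treated with test compounds for 3 h at 37 C; reporter activity is then detected with a FRET substrate after 2 h at room temperature.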

Test [14] in a line: cAMP Responsive Elements (CRE) small molecule antagonists, cell-based qHTS assay (AID 1963591; active means well fitted inhibition curve with a large enough effect in the signal ratio in the repeat runs, not every such curve was filed as active; the % refers to the signal ratio). Summed up: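 Cells (CRE-bla HEK 293T, DMEM with 10% dialyzed FBS and 25 mM HEPES) are seeded and incubated 18 h. Compounds are added with NKH477 agonist at 0.25 uM final for 3 h, then FRET substrate for 2 h.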
Test [15] deals with D(2) dopamine receptor (Homo sapiens) (UniProt P14416). The experiment in a line: Dopamine D2 receptor (DRD2) small molecule agonists, cell-based qHTS assay (AID 1963594). Further: nearly all actives have a fitted effect of over 35% in size. Further: potency means the concentration at half of the fitted maximal effect. Summed up:
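HEK293 cells stably expressing human DRD2, pre-treated with PDE inhibitor Ro20-1724 (0.1 mM final) and compound 10 min at room temperature, then stimulated with NKH477 (200nM […]) for 30 min. cAMP read by HTRF (665/620 nm).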

In test [16] the target is Muscarinic acetylcholine receptor M1 (Homo sapiens) (UniProt P11229). In words: Cholinergic receptor muscarinic 1 (CHRM1) small molecule antagonists, cell-based qHTS assay (AID 1963588). Further: nearly all actives have a fitted effect of over 40% in size. A digest of the protocol: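 Compounds were tested at 15 concentrations in three independent runs. Dye-loaded CHRM1-CHO cells were exposed 5 min at room temperature before stimulation by acetylcholine added at 50nM. Intracellular calcium was read kinetically on FDSS for 3 min.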

In test [17] the target is D(2) dopamine receptor (Homo sapiens) (UniProt P14416). The experiment in a line: Dopamine D2 receptor (DRD2) small molecule antagonists, cell-based qHTS assay (AID 1963595; active means well fitted inhibition curve with a large enough effect in the signal ratio in the repeat runs, with a control signal flat; the % refers to the signal ratio). A digest of the protocol:
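Cells were plated and grown for 24 h at 37 °C. Ro20-1724 (0.1 mM final) went in first, then compound for 10 min. NKH477 (200 nM) with quinpirole (12 nM) followed for 30 min at RT, then HTRF detection reagents for 1 h.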

Test [18] can be described thus: p53 small molecule agonists, cell-based qHTS assay with human liver microsomes: qHTS cell viability counter screen (AID 1963579). Further: nearly all actives have a fitted effect of over 45% in size. Summed up:
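In this multiplexed counter screen, the reporter plates were subsequently treated with CellTiter-Glo so that cell viability, reflected by luminescence, could be recorded for p53RE-bla cells dosed 16 h with compounds under microsomal activation (HLM and NADPH).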

For test [19], the target named is Beta-2 adrenergic receptor (Homo sapiens) (UniProt P07550). In words: Adrenergic beta2 receptor (ADRB2) small molecule antagonists, cell-based qHTS assay (AID 1963592). Further: series mostly up to about 92 µM; nearly all actives have a fitted effect of over 50% in size. A digest of the protocol: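 Assay format: CHO-ADRB2 cells, 18-20hr seeding at 37C/5% CO2, then compound plus 1nM isoproterenol agonist mix for 0.5hr RT. Homogeneous time-resolved fluorescence cAMP detection after 1hr, expressed as 665/615 nm ratio.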
Chain of Beta-2 adrenergic receptor (Homo sapiens) (P07550 whole entry, looked up): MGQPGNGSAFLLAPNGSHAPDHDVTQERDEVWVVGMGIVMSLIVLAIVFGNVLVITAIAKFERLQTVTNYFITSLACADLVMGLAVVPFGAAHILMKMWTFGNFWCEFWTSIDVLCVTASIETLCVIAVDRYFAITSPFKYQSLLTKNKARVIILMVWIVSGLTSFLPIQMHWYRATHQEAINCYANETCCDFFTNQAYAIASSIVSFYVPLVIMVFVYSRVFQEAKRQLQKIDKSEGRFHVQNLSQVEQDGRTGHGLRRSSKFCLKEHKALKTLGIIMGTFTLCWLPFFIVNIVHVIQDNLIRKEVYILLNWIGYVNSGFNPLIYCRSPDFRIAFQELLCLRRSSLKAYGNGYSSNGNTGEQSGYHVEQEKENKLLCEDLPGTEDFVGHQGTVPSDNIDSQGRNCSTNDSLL

For test [20] the target is unchanged. In words: Adrenergic beta2 receptor (ADRB2) small molecule agonists, cell-based qHTS assay (AID 1963593).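 Further: CHO cells stably overexpressing human ADRB2.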 Summed up:
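CHO cells stably over-expressing ADRB2 were plated overnight at 37C, then dosed with compounds plus a stimulation mix containing 100uM IBMX and 25uM Ro-20-1724 for 0.5hr at room temperature. cAMP was measured by HTRF competition, 1hr.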

Chain of KiSS-1 receptor (Homo sapiens) (Q969F8 whole entry, looked up): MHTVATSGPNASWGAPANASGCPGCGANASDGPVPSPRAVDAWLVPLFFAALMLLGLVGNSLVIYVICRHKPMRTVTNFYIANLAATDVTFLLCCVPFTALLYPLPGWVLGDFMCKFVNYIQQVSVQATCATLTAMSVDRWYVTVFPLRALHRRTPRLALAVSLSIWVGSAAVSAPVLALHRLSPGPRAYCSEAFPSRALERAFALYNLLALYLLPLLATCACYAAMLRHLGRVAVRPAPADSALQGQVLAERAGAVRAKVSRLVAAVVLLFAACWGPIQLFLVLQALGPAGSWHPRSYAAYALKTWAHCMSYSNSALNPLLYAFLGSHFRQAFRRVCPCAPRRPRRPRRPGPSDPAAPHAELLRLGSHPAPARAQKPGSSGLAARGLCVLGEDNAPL
Chain of D(2) dopamine receptor (Homo sapiens) (P14416 whole entry, looked up): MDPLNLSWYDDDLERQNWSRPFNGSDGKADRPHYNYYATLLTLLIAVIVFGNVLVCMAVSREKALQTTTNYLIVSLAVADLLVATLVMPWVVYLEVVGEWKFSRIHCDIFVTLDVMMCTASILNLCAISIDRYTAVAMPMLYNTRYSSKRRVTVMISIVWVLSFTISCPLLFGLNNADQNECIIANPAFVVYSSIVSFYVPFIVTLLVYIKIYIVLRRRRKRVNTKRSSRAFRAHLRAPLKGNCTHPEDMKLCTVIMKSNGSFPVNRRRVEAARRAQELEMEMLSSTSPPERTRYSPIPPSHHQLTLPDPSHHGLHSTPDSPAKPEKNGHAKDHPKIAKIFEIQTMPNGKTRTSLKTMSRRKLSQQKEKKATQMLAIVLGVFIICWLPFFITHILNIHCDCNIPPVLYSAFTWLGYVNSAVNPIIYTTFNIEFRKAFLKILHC
Chain of 5-hydroxytryptamine receptor 2A (Homo sapiens) (P28223 whole entry, looked up): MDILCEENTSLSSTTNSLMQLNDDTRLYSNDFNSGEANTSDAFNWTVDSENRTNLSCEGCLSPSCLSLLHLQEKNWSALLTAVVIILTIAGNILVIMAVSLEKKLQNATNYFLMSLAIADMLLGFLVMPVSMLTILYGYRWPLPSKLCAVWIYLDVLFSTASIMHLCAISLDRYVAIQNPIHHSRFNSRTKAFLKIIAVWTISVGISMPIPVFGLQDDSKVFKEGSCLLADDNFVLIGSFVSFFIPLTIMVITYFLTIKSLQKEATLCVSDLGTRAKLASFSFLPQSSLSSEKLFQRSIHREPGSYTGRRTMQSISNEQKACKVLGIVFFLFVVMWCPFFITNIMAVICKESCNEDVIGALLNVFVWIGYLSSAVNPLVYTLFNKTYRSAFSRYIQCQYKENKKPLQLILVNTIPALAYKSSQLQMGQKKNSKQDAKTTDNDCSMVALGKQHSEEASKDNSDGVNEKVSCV

In the case of `CCN(CC)c1ccc2c(-c3ccccc3C(=O)O)c3ccc(=[N+](CC)CC)cc-3oc2c1`, the Potency was 15.4 µM (active) in [1]; 34.7 µM (active) in test [2]; 49 µM (active) in [3]; 34.7 µM (active) in test [4]; 49 µM (active) in test [11]; 43.6 µM (active) in [12]. The Potency in test [15] is 58.8 µM (active). The Potency entry in test [5], in test [6], in test [7], in [8], in test [9] and in test [10] was “inactive” in each case. In addition, the Potency entry in test [13] and in [14] was “inactive” each time.

Consider `CCOc1ccc(NC(C)=O)cc1N`, for which the Potency entry in test [1], in test [2], in test [3], in [4], in test [5] and in test [6] was “inactive” each time. Besides, the Potency entry in test [7], in test [8], in test [16], in [12], in [13] and in test [14] was “inactive” in each case. Also, the Potency entry in [15] and in [17] was “inactive” each time.

With `CCc1ccc2c(c1)C(=O)c1ccccc1C2=O`, the Potency entry in test [1], in test [2], in test [3], in test [4], in test [5] and in [6] was “inactive” in each case. Moreover, the Potency result in [18], in test [8], in test [9], in test [11], in test [16] and in [12] was “inactive” throughout. In addition, the Potency result in test [19], in test [15] and in test [17] was “inactive” in each case.

Turning to `c1cc(C(c2ccc(OCC3CO3)cc2)c2ccc(OCC3CO3)cc2)ccc1OCC1CO1` (stereo unspecified), the Potency in [1] is 27.3 µM (active). In addition, the Potency entry in [2], in test [3], in [4], in [5], in test [6] and in test [18] was “inactive” each time. Moreover, the Potency entry in test [8], in [10], in test [11], in [16], in [12] and in test [17] was “inactive” in each case.

Take `Cc1cc(O)c2ccccc2c1O`: the Potency in test [1] was 13.3 µM (active). The Potency result in test [2], in test [3], in [4], in test [5], in [6] and in [18] was “inactive” in each case. The Potency result in test [10], in test [11], in test [16], in [12], in test [19] and in test [15] was “inactive” each time. The Potency result in test [17] was “inactive”.

In the case of `CC(C)(C)c1cc(CO)cc(C(C)(C)C)c1O`, the Potency entry in test [1], in test [2], in test [3], in test [4], in test [5] and in test [6] was “inactive” throughout. The Potency result in [9], in test [10], in test [11], in test [19], in test [15] and in test [17] was “inactive” each time.

For the compound `CC(=O)[C@H]1[C@H](C#N)C[C@H]2[C@@H]3CC=C4C[C@@H](O)CC[C@]4(C)[C@H]3CC[C@@]21C`, the Potency result in [1], in test [2], in test [3], in [4], in test [5] and in test [6] was “inactive” throughout. Moreover, the Potency entry in test [7], in [8], in [19], in test [15] and in test [17] was “inactive” throughout.

`CC/C=C1/OC(=O)c2ccccc21`: the Potency entry in test [1], in [2], in [3], in [4], in test [5] and in [6] was “inactive” each time. In addition, the Potency result in test [7], in test [8], in test [9], in [10], in [11] and in test [16] was “inactive” throughout. Moreover, the Potency result in test [12], in [13], in test [19], in test [15] and in test [17] was “inactive” in each case.

With `CCC(C)O` (stereo unspecified), the Potency result in test [1], in test [2], in [3], in test [4], in test [5] and in test [6] was “inactive” throughout. For the same compound, the Potency result in test [18], in test [8], in [9], in [11], in test [16] and in test [13] was “inactive” in each case. For the same compound, the Potency entry in test [19], in test [20] and in [15] was “inactive” in each case.

In the case of `CCc1oc2ccccc2c1C(=O)c1cc(I)c(O)c(I)c1`, the Potency in test [1] was 5.96 µM (active). The Potency result in test [2], in test [3], in test [4], in [5], in [6] and in test [7] was “inactive” throughout. Moreover, the Potency result in test [11], in test [16], in test [12], in [13], in test [14] and in [19] was “inactive” each time. Further, the Potency entry in test [20], in test [15] and in [17] was “inactive” each time.

For `CCCCCCCCCC(C)C=O` (stereo unspecified), the Potency entry in [1], in test [2], in test [3], in test [4], in test [5] and in [6] was “inactive” in each case. Moreover, the Potency result in [7], in [11], in [16], in test [12], in [14] and in test [19] was “inactive” each time. Moreover, the Potency result in test [15] and in test [17] was “inactive” in each case.

Consider `OC[C@H]1O[C@@H](OCCc2ccc(O)cc2)[C@H](O)[C@@H](O)[C@@H]1O`, for which the Potency result in test [1], in test [2], in test [3], in test [4], in [5] and in test [6] was “inactive” in each case. Also, the Potency entry in [7], in test [8], in [9], in test [10], in test [16] and in test [12] was “inactive” each time. Further, the Potency result in test [13], in [14] and in test [20] was “inactive” in each case.
